A selection: hits, their analogues and other compounds. The true share with any hit is near 9.5%.
HPGD block = blocks human HPGD enzyme activity; AID 894; P15428; Potency, µM, most hits filed as inhibitors; purified HPGD, NADH fluorescence kinetic, PGE2 substrate; 150,000 compounds, 4.3% hits; active = well fitted inhibition curve with a large enough effect, not every such curve was filed as active; inconclusive = small, poorly fitted or top-dose-only effect, or another doubt; inactive = no such curve, though single readings can be large or run the other way
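NADH formation kinetics: reaction with 30 uM PGE2 and 1 mM NAD+ (final), 20 nM enzyme, Tris-HCl pH 8 with Tween 20, after 15 min compound preincubation at room temperature. Fluorescence change, last versus first of five reads.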
Tau fibril FP = tau fibrillization inhibition (FP) | P10636 | K18 P301L tau heparin fibrillization, Alexa594 FP, 6 h | AID 1468 | Potency, µM (doses to about 57.7 µM), most hits filed as inhibitors | 280,000 compounds, 0.39% hits; note: nearly all actives have a fitted effect of over 55% in size
Target sequence (P10636 561-689 P618L limits assumed): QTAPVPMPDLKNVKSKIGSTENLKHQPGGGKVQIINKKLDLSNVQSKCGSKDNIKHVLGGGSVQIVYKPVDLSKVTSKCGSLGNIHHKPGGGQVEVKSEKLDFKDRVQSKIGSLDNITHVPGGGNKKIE
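Quantitative HTS format: compounds meet 15 uM recombinant K18 P301L tau and Alexa 594-tau tracer in 100 mM sodium acetate pH 7; 20 uM heparin triggers fibrillization at 37 C over 6 hr; FP gives the signal.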
Tau fluor counter = counter-screen for tau fibril formation inhibitors; 280,000 compounds, 0.93% hits; Potency, µM (doses to about 57.7 µM); tau K18 P301L Alexa594 fluorescence, heparin fibrillization; note: nearly all actives have a fitted effect of over 55% in size
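Human tau K18 P301L (15 uM unlabeled, 0.24 uM Alexa 594-labeled) in 100 mM sodium acetate pH 7 with 20 uM heparin, 6 hr at 37 C. ThT 30 uM added, 1 hr ambient; Alexa 594 FP and total fluorescence read at 555/632 nm.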
NPSR antag = blocks cAMP signaling of the human neuropeptide S receptor | Q6W5P4 | CHO-NPSR cells, cAMP TR-FRET, antagonist mode | Potency, µM (doses to about 38.3 µM), usual class: inhibitors | 220,000 compounds, 1% hits; note: nearly all actives have a fitted effect of over 50% in size
Tau ThT inhib = tau fibrillization inhibition (ThT binding); Potency, µM (top dose mostly 57.4 µM), most hits filed as inhibitors; recombinant tau K18 P301L (four-repeat tau fragment), heparin-induced fibrillization, ThT fluorescence; 270,000 compounds, 2.1% hits; note: nearly all actives have a fitted effect of over 55% in size
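Heparin-induced (20 uM) aggregation of recombinant human K18 P301L tau, 15 uM unlabeled with 0.24 uM labeled, pH 7 acetate buffer, 6 hr at 37 C with compound. Fibrils quantified by 30 uM ThT fluorescence after 1 hr ambient incubation.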
ALDH1A1 block = ALDH1A1 (human) enzyme inhibition | P00352 | Purified ALDH1A1, NADH fluorescence, propionaldehyde substrate | Potency, µM (highest dose often 75.3 µM), hits mostly inhibitors | 220,000 compounds, 7.3% hits | AID 1030; active = well fitted inhibition curve with a large enough effect, not every such curve was filed as active; inconclusive = small, poorly fitted or top-dose-only effect, or another doubt; inactive = no such curve, though single readings can be large or run the other way
Target sequence (P00352 whole entry, looked up): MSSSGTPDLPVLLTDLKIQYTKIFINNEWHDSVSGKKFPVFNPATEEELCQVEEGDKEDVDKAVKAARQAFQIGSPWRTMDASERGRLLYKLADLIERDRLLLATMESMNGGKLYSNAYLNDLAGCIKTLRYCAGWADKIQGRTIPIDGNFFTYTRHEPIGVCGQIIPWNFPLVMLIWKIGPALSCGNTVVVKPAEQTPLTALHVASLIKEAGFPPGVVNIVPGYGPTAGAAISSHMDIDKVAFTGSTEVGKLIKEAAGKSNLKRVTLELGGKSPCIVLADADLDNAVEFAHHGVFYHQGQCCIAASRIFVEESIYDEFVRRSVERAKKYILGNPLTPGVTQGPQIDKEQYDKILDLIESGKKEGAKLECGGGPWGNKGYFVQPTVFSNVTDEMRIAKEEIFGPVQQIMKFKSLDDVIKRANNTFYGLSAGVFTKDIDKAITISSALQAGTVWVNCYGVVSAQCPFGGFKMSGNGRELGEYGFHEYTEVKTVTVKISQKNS
Hits are given with their value; . = inactive; ? = inconclusive; / = no result shown; [ ] = dose if it differs, or a comment. Unless noted, calls come from the whole dose curve; as a rule, active = well fitted curve in the direction sought with a large enough effect; inconclusive = small, poorly fitted or top-dose-only effect, or another doubt; inactive = no such curve, though single readings can be large; an effect the other way counts as inactive or inconclusive.

SMILES | HPGD block | Tau fibril FP | Tau fluor counter | NPSR antag | Tau ThT inhib | ALDH1A1 block
O=C(Nc1nc(-c2ccco2)c(-c2ccco2)s1)C1CC(=O)N(c2ccc3c(c2)OCCO3)C1 (stereo not given) | ? | ? | ? | . | 14µM | 1.1µM
Cc1ccccc1NC(=S)Nc1ccc2cn[nH]c2c1 | / | . | . | . | ? | ?
FC(F)(F)c1n[nH]c(=S)n1/N=C/c1ccco1 | . | . | . | . | . | .
CN1CCCC2(CCN(C(=O)c3cnccn3)CC2)C1 | . | / | / | / | / | .
N#CC1=C2SCN(c3ccccc3)CN2C(=O)CC1c1ccccc1Cl (stereo not given) | 7.9µM | ? | . | . | 32µM | 3.2µM
C=CCOC(=O)N[C@H](/C(C(=O)OC)=C(\C)NCc1ccccc1)c1cccc(C(F)(F)F)c1 | . | . | . | / | . | .
COc1ccc(/C=N/NC(=O)CSc2ccccc2)cc1OC | . | . | . | . | . | ?
Fc1ccc(Nc2c(-c3c[nH]c4ccccc34)nc3ccccn23)cc1 | / | . | 7.08µM[quencher] | / | . | /
CC(C)Cn1cc(NC(=O)Nc2cccc(C(F)(F)F)c2)c2ccccc2c1=O | / | ? | 8.9µM[quencher] | / | . | /
CCc1ccc2oc(-c3ccc(NC(=O)c4cccc(Cl)c4Cl)cc3)nc2c1 | / | ? | . | / | . | /
NC(=O)SCC(=O)Nc1ccc(Cl)c(Cl)c1 | . | ? | ? | ? | ? | ?
CN(c1ccc(C(=O)N2CCCCC2)cc1)S(=O)(=O)c1ccccc1 | 0.45µM | . | . | . | . | .
CC(=O)Nc1ccc(S(=O)(=O)N2CCOCC2)cc1 | . | . | . | . | . | .
CC1CC(C)(C)NC(=S)S1 (stereo not given) | 22µM | . | . | . | . | 13µM
CCN1CCc2c(sc(NC(=O)c3ccc(S(=O)(=O)N4CCOCC4)cc3)c2C(=O)OC)C1 | . | . | . | . | . | .
C=CCc1cccc(C2Nc3ccccc3C(=O)N2O)c1O (stereo not given) | 7.1µM | . | . | . | . | .
S=C(NCc1ccco1)Nc1ccc(Cl)cc1Cl | 28µM | . | . | . | . | .
CN1CCC/C1=C1/C(=O)N(c2ccccc2)N=C1NC(=O)Nc1cccc(Cl)c1 | / | ? | ? | . | 8.9µM | .
COc1ccc(CCNC(=O)c2ccc3nc(-c4ccco4)c(-c4ccco4)nc3c2)cc1OC | ? | ? | 13µM[quencher] | ? | 6.3µM | 0.32µM
CN(C)CC(=O)c1ccc(-c2ccccc2)cc1 | . | . | . | . | . | ?
CCN(CC(=O)Nc1ccc2c(c1)CCC2)Cc1nc2ccccc2c(=O)[nH]1 | . | . | . | . | . | 14.1µM
CC(CC(=O)NCC1CCCO1)c1ccccc1 (stereo not given) | 16µM | . | . | . | . | .
Cc1nc(N2CCOCC2)c2nc(-c3ccccc3)n(CCCN(C)C)c2n1 | ? | . | . | / | . | ?
Cc1cc(C2=NNC(=NC3CC3)SC2)c(C)n1-c1ccccc1 | . | . | . | . | ? | 3.55µM
CCSc1ccccc1C(=O)N1CCN(c2ccc([N+](=O)[O-])cc2)CC1 | / | . | . | . | ? | 14.1µM
SMILES | HPGD block | Tau fibril FP | Tau fluor counter | NPSR antag | Tau ThT inhib | ALDH1A1 block
COc1ccc(-n2nc3c(c2NC(=O)c2ccc(S(=O)(=O)N4CCOCC4)cc2)CS(=O)C3)cc1 (stereo not given) | / | . | . | . | . | 2.5µM
Cc1cc(Cl)ccc1NNC(N)=S | / | . | . | . | / | /
COc1nc(-c2ccccc2)c2c(c1C#N)CC(C)(C)OC2 | . | . | . | . | . | ?
Cc1sc(NC(=O)/C=C/c2ccco2)c(C(=O)O)c1C | / | . | . | ? | ? | /
COc1cccc(CC2(CO)CCCN(Cc3ccc4c(c3)OCCO4)C2)c1 (stereo not given) | / | . | . | . | . | .
COc1cc2c(C(=O)N3CCN(C)CC3)c(C)n(-c3ccccc3)c2cc1Br | . | . | . | . | . | ?
N#CC(c1ccccc1)c1ccc(C(=O)c2ccc(F)cc2)cc1 (stereo not given) | ? | . | . | ? | . | 20µM
COc1ccccc1NC(=O)Cn1c(=O)n(Cc2ccccc2)c(=O)c2c1c1cc(C)ccc1n2C | / | ? | . | / | . | /
COc1ccc(-n2c(-c3ccco3)nc3c(cnn3-c3ccccc3C)c2=O)cc1 | / | . | . | ? | . | /
CCOC(=O)c1[nH]c2c(c1C)C(=O)CC(c1ccco1)C2 (stereo not given) | . | . | . | ? | . | ?
COc1ccccc1CNc1nc(-c2ccco2)nn1S(C)(=O)=O | / | . | . | / | . | /
Cc1ccc(CNC(=O)CNC(=S)N(Cc2ccccc2)Cc2ccccc2F)cc1 | / | . | . | . | . | ?
C=CCn1c(C)c(C(C)=O)c(N2CCN(c3ccccc3)CC2)nc1=S | . | ? | . | . | ? | 28µM
O=C(O)CC1(O)C(=O)N(Cc2ccccc2)c2ccccc21 (stereo not given) | / | . | . | . | . | 20µM
CCN1C(c2ccc(F)cc2)=CS/C1=C(\C#N)c1nnc2n1-c1ccccc1SC2 | ? | . | . | ? | . | 13µM
CCc1nn2c(-c3ccco3)ccnc2c1-c1ccccc1 | / | . | . | / | ? | /
Cc1ccc(CSCC(=O)N2CCOCC2)cc1 | . | . | . | . | . | 25µM
O=C1Cc2ccccc2N1c1ccccc1 | 35µM | . | . | . | . | .
CCOC(=O)C1=C(C)NC(=O)C1CC(=O)Nc1ccccc1 (stereo not given) | 35.5µM | . | . | . | . | .
O=c1oc2ccccc2c(O)c1Cc1cc(Cl)c2cccnc2c1O | / | ? | ? | . | 14µM | ?
NS(=O)(=O)c1ccc(NC(=O)/C=C/c2ccco2)cc1 | / | . | . | . | . | 24µM
CC(C)C(=O)NNC(=O)CSc1nnnn1C(C)C | / | . | . | . | . | .
O=C1ON=C(c2ccccc2)/C1=C/c1ccco1 | / | ? | . | ? | ? | ?
Cc1[nH][nH]c(=O)c1N=Nc1ccccc1C#N | / | . | . | . | ? | .
Cc1cc(C=C2C(=O)c3ccccc3C2=O)c(C)n1-c1ccc(Cl)cc1 | . | . | . | . | ? | 2.2µM
CN(C)CCCN=c1c2ccccc2n(C)c2[nH]c(=O)n(C)c(=O)c12 | . | / | / | / | / | .[13.5 µM]
COc1ccccc1CNC(=O)c1ccc(C)c(-n2cnc3cccnc32)c1 | / | . | . | / | . | /
COC(=O)c1c(C)[nH]c(-c2csc(N)n2)c1C | / | . | ? | . | 25.1µM | ?

Screening results: PubChem BioAssay, National Center for Advancing Translational Sciences (NCATS)
